The structures appear in SMILES notation. Inconclusive results are not listed. The source made the active and inactive calls. The calls were made as follows: active = hit-call score of the fitted dose curve at least 0.9, where 1 is the maximum; inconclusive = response in the unintended direction; inactive = score below 0.9.

In test [1] the target is Cellular tumor antigen p53 (Homo sapiens) (UniProt P04637). The test is described as follows: TOX21_p53_BLA_p2_ratio: Tox21 HCT-116 p53 Agonism Beta-lactamase Assay, Ratio, Phase 2 (AID 2283592). The gist of the method:
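In this cell-based reporter format, HCT116 cells were dosed with chemicals delivered from DMSO by 217-fold dilution and incubated 16 h at 37C. Emission at 460 and 530 nm after 2 h CCF4-AM loading provided the ratio, fitted upward versus DMSO.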

A short description of test [2]: TOX21_p53_BLA_p3_viability: Viability Assessment in the Tox21 HCT-116 p53 Agonism Beta-lactamase Assay, Phase 3 (AID 2283593).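 Also: cells exposed to compound for 16 h before reading.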 Put shortly:
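HCT-116 cells (4000/well) rested 5 h at 37C, then got DMSO compounds by pin tool (217-fold dilution) for 16 h at 37C, 5% CO2. After the bla read, CellTiter-Glo was added and luminescence read at 30 min, room temperature.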

The target of test [3] is Cellular tumor antigen p53 (Homo sapiens) (UniProt P04637). The test is described as follows: TOX21_p53_BLA_p3_ratio: Tox21 HCT-116 p53 Agonism Beta-lactamase Assay, Ratio, Phase 3 (AID 2283596). The gist of the method:
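HCT116 p53-bla cells (4000/well) given compound in DMSO (217-fold dilution) after 5 h, incubated 16 h at 37C. CCF4-AM substrate 2 h at room temperature; 460/530 nm emission ratio, gain fitted against DMSO.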

Test [4] can be described thus: TOX21_p53_BLA_p4_viability: Viability Assessment in the Tox21 HCT-116 p53 Agonism Beta-lactamase Assay, Phase 4 (AID 2283597).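 Also: hits lower the luminescence signal meaning cytotoxicity.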 The gist of the method:
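We seeded HCT116 p53 reporter cells at 4000/well and waited 5 h. We then added compounds in DMSO at a 217-fold dilution and incubated for 16 h. Viability was read as CellTiter-Glo luminescence after 30 min at RT.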

The target of test [5] is Cellular tumor antigen p53 (Homo sapiens) (UniProt P04637). The test is described as follows: TOX21_p53_BLA_p5_ratio: Tox21 HCT-116 p53 Agonism Beta-lactamase Assay, Ratio, Phase 5 (AID 2283599). Put shortly:
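HCT-116 cells carrying a p53-inducible beta-lactamase reporter were seeded at 4000 cells/well and dosed after 5 h with compound in DMSO (217-fold dilution). After 16 h at 37C, CCF4-AM substrate was added for 2 h, and the 460/530 nm emission ratio was scored as gain-of-signal versus DMSO.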

Test [6] has the same target. The test is described as follows: TOX21_p53_BLA_p4_ratio: Tox21 HCT-116 p53 Agonism Beta-lactamase Assay, Ratio, Phase 4 (AID 2283601). The gist of the method:
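HCT116 cells carrying an inducible beta-lactamase reporter were plated at 4000 cells/well, rested 5 h, then exposed to compounds in DMSO (217-fold dilution) for 16 h at 37C. CCF4-AM substrate was loaded 2 h at room temperature; 460/530 nm emission ratio scored gain-of-signal versus DMSO.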

Chain of Cellular tumor antigen p53 (Homo sapiens) (P04637 whole entry, looked up): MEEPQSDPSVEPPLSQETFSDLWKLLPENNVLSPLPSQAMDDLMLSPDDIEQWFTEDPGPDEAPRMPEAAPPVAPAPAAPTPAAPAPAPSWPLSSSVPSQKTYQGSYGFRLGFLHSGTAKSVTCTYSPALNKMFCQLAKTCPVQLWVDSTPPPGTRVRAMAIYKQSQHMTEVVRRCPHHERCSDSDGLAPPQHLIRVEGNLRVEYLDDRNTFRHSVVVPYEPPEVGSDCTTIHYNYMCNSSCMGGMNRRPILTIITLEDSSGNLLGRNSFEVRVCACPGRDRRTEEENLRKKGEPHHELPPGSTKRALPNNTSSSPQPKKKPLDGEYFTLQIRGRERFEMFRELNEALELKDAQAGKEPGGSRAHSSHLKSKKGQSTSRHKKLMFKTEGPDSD

By AC50 is commonly meant the concentration at which the activity in the assay is half-maximal. In the case of `Cc1cccc2c1cc1ccc3cccc4ccc2c1c34`, the concentration at half-maximal activity (AC50) in test [1] was 0.801 µM (active); in test [3], 2.77 µM (active); in test [5], 2.33 µM (active); in test [6], 0.44 µM (active). For the same molecule, the call in test [2] and in test [4] was inactive.

The values are drawn from PubChem BioAssay (EPA / NIEHS).
